The results in this text go back to publication PMC4336329 (PLoS ONE, 2015).

Out of some 310,000 compounds screened, about 14,000 (4.5%) showed an effect of 50% or more. Effects have a minus sign here. The list comes from a sample in which strong results are over-represented; it also holds similar structures and randomly drawn compounds.
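Note: peak tail current of the secondary pulse compared with the same well before compound.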

The assay deals with human ether-à-go-go-related gene (hERG) potassium channel (human, UniProt Q12809). In words: primary screen, population patch clamp on CHO cells stably expressing hERG; higher = less effect of the substance.
Sequence of human ether-à-go-go-related gene (hERG) potassium channel (Q12809 whole entry, looked up): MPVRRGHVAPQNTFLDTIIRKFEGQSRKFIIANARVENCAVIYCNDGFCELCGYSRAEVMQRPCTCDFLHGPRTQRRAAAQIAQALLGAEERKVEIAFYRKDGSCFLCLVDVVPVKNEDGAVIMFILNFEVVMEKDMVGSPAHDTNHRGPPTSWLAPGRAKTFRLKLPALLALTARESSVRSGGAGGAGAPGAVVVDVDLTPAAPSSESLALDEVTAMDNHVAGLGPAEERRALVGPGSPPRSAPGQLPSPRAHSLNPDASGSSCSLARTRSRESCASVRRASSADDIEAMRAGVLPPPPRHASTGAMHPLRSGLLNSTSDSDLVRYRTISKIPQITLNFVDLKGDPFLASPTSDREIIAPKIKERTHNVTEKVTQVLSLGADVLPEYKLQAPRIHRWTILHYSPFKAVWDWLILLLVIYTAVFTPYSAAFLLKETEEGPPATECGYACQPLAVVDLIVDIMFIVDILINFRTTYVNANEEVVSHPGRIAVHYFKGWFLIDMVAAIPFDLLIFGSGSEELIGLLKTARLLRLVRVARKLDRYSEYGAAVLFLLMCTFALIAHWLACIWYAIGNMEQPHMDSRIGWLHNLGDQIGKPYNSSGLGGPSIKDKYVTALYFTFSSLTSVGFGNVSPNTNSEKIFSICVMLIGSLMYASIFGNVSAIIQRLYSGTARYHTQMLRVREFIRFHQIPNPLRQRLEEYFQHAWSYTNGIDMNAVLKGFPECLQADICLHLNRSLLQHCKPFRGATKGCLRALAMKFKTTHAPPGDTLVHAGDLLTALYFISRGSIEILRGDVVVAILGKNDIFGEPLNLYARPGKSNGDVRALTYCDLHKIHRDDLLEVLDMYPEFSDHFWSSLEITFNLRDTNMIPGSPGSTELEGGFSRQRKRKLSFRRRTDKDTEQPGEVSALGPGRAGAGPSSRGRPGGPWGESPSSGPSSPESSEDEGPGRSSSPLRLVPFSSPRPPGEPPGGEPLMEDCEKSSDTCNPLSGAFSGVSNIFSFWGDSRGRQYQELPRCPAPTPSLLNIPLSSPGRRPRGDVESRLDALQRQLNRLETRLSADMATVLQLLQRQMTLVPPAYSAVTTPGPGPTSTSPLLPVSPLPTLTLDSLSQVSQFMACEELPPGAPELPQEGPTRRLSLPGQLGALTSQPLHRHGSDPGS
For the molecule `CCOC(=O)c1ccc(Oc2nc(OC)nc(N(C)C)n2)cc1`, the “hERG current change (%, negative = inhibition) at 10uM” value came to 6.27%.

Regarding `Cn1c(=O)c2c(nc(OCc3cccnc3)n2Cc2c(F)cccc2Cl)n(C)c1=O`, the “hERG current change (%, negative = inhibition) at 10uM” value is on record as 1.03%.

Take `Cc1c(CN2CCC(CO)(Cc3cccc(C(F)(F)F)c3)CC2)c2ccccc2n1C`: the “hERG current change (%, negative = inhibition) at 10uM” value is on record as -47.2%.

Turning to `CCOCC(=O)Nc1nnc(SCCOC)s1`, the “hERG current change (%, negative = inhibition) at 10uM” value stood at -0.419%.

For the molecule `CCC(=O)N1CCN(C(=O)c2ccccc2)CC1`, the “hERG current change (%, negative = inhibition) at 10uM” value was 1.82%.

As for `CC(C)c1ccc(O)c(NC(=S)NC(=O)c2cccnc2)c1`, the “hERG current change (%, negative = inhibition) at 10uM” value is on record as 11%.

Regarding `Nc1c(C(=O)NCc2ccco2)nnn1-c1ccccc1`, the “hERG current change (%, negative = inhibition) at 10uM” value is 2.52%.

Consider `CC(=O)c1cc(CN2CCN(CC=C(C)C)C(CCO)C2)cs1` (stereo not shown), for which the “hERG current change (%, negative = inhibition) at 10uM” value worked out at 16.3%.

Consider `CCC(C(=O)NCc1cccs1)n1nc(C)n2c(cc3occc32)c1=O` (stereo not shown), for which the “hERG current change (%, negative = inhibition) at 10uM” value is 0.0905%.

With `O=C(CNC(=O)c1ccccc1)NCC(O)c1ccc([N+](=O)[O-])cc1` (stereo not shown), the “hERG current change (%, negative = inhibition) at 10uM” value was 10.7%.

In the case of `CCC(C)NS(=O)(=O)c1cccs1` (stereo not shown), the “hERG current change (%, negative = inhibition) at 10uM” value is reported as 7.86%.

With `Cc1cc(=O)n2nc(N3CCC(C(=O)NC(C)c4ccccc4)CC3)sc2n1` (stereo not shown), the “hERG current change (%, negative = inhibition) at 10uM” value was 5.85%.

As for `CC(=O)c1cc(NC(=O)c2ccccc2)c(=O)oc1/C=C/N(C)C`, the “hERG current change (%, negative = inhibition) at 10uM” value is -12.1%.

Take `COc1ccc(CN(C)CC2CCCN(CCc3ccccc3C)C2)cc1O` (stereo not shown): the “hERG current change (%, negative = inhibition) at 10uM” value is -53.8%.

Consider `O=C(CCCCn1c(=O)c2ccccc2n(Cc2ccc(F)cc2Cl)c1=O)NCc1ccco1`, for which the “hERG current change (%, negative = inhibition) at 10uM” value is -5.07%.

Take `CC(C)(Oc1ccc(CCNC(=O)c2ccc(-c3ccccc3)o2)cc1)C(=O)O`: the “hERG current change (%, negative = inhibition) at 10uM” value was determined as 14%.

On to `CC1=C(C(=O)OC(C)C)C(c2cccs2)N2C(=O)CCSC2=N1` (stereo not shown), for which the “hERG current change (%, negative = inhibition) at 10uM” value came out at -11.5%.

On to `O=C(Nc1ccc(-c2nc3ccccc3s2)cc1)C1=COCCO1`, for which the “hERG current change (%, negative = inhibition) at 10uM” value was 22.2%.

Consider `COCCn1c(SCC(=O)N2CCCCC2)nc2c(c1=O)SC(C)C2` (stereo not shown), for which the “hERG current change (%, negative = inhibition) at 10uM” value is 9.29%.

Consider `CC(OC(=O)CCc1nc2ccccc2c(=O)[nH]1)C(=O)c1ccc(C(C)(C)C)cc1` (stereo not shown), for which the “hERG current change (%, negative = inhibition) at 10uM” value was -12.3%.

Take `CC[n+]1ccccc1/C=C/Nc1ccccc1.[I-]`: the “hERG current change (%, negative = inhibition) at 10uM” value is given as -44.7%.

As for `COC(=O)c1cn(Cc2cccnc2)c(=O)c2ccccc12`, the “hERG current change (%, negative = inhibition) at 10uM” value was 3.15%.

Take `COc1ccccc1NC(=O)CSc1nc2ccccc2c(=O)n1CCNC(C)=O`: the “hERG current change (%, negative = inhibition) at 10uM” value is on record as -62.2%.

In the case of `Cn1c(C(=O)NCCC2=CCCCC2)cc2c(=O)n3ccccc3nc21`, the “hERG current change (%, negative = inhibition) at 10uM” value was determined as 19.7%.

With `CCn1c(SCC(=O)Nc2cc(C)on2)nnc1-c1ccccc1`, the “hERG current change (%, negative = inhibition) at 10uM” value is on record as -3.05%.

Turning to `COc1ccc2nc(/C=N/NC(=O)CCCCCNC(=O)OC(C)(C)C)ccc2c1`, the “hERG current change (%, negative = inhibition) at 10uM” value is reported as -0.0758%.

For the molecule `Cn1c(CN2CCN(C(=O)c3ccccc3Cl)CC2)nc2cc([N+](=O)[O-])ccc21`, the “hERG current change (%, negative = inhibition) at 10uM” value was -70.7%.

Turning to `Fc1ccc(-n2cc(CNCCc3ccccn3)c(-c3ccccc3Cl)n2)cc1`, the “hERG current change (%, negative = inhibition) at 10uM” value was -89.9%.

For the molecule `CCOC(=O)C1(Cc2cccc(OC)c2)CCN(Cc2cnc(C)s2)CC1`, the “hERG current change (%, negative = inhibition) at 10uM” value was -12.2%.

`Cc1ccnc(NS(=O)(=O)c2cccc([N+](=O)[O-])c2)c1`: the “hERG current change (%, negative = inhibition) at 10uM” value was 0.0315%.

As for `CCN(CC)C(=O)c1cc2c(=O)n3cccc(C)c3nc2s1`, the “hERG current change (%, negative = inhibition) at 10uM” value was found to be 15.5%.

For `CCC(C)C(=O)Nc1ccc([N+](=O)[O-])cc1OC` (stereo not shown), the “hERG current change (%, negative = inhibition) at 10uM” value was 4.15%.

For `O=C1C=C(Nc2ccc(Cl)cc2)C(=O)N1c1ccc(Cl)cc1`, the “hERG current change (%, negative = inhibition) at 10uM” value is on record as 9.57%.

On to `Cc1cc(C)c(S(=O)(=O)NCCOc2ccccc2)c(C)c1-n1cnnn1`, for which the “hERG current change (%, negative = inhibition) at 10uM” value is listed as 7.74%.

For `COC(=O)c1cc(NC2c3ccccc3C(=O)N2c2ccc(Cl)cn2)cc(C(=O)OC)c1` (stereo not shown), the “hERG current change (%, negative = inhibition) at 10uM” value is 19.5%.

For the molecule `CCN1CCN(c2ccc(NC(=O)c3ccco3)cc2Cl)CC1`, the “hERG current change (%, negative = inhibition) at 10uM” value is listed as -4.06%.

Turning to `O=S(=O)(Nc1ccc2c(c1)OCCO2)c1c(F)cccc1F`, the “hERG current change (%, negative = inhibition) at 10uM” value was found to be 3.4%.

With `Cc1ccc(NC(=O)CN2C(=O)c3ccccc3C2=O)nc1`, the “hERG current change (%, negative = inhibition) at 10uM” value is recorded as 6.21%.

On to `O=C(Nc1ccnn1C1CCN(Cc2cccc(OCCO)c2)CC1)C1CC1`, for which the “hERG current change (%, negative = inhibition) at 10uM” value is reported as 0.219%.

As for `Cn1cc(C(=O)c2ccc(F)cc2)cc1-c1nc2ccccc2n1C`, the “hERG current change (%, negative = inhibition) at 10uM” value was -50.5%.

Regarding `CCC(=O)Nc1ccc(C(=O)c2ccccc2)cc1`, the “hERG current change (%, negative = inhibition) at 10uM” value was determined as -9.96%.

Regarding `O=C1c2ccccc2S(=O)(=O)c2cc(C(=O)N3CCN(c4ccc(Cl)cn4)CC3)ccc21`, the “hERG current change (%, negative = inhibition) at 10uM” value is on record as -33.1%.

Consider `O=C(CC(SCCO)c1ccc2c(c1)OCO2)c1cccs1` (stereo not shown), for which the “hERG current change (%, negative = inhibition) at 10uM” value was -16.7%.

On to `Cn1nccc1C(=O)NC1CC(C)(C)Cc2c1cnn2-c1ccc(F)cc1` (stereo not shown), for which the “hERG current change (%, negative = inhibition) at 10uM” value is -61.4%.

Consider `Cc1ccc2nc(N3CCN(CCO)CC3)nc(-c3ccccc3)c2c1`, for which the “hERG current change (%, negative = inhibition) at 10uM” value was -54.4%.

As for `O=C1CC(N(C(=O)c2ccco2)c2cccc(Cl)c2)C(=O)N1c1cccc(Cl)c1` (stereo not shown), the “hERG current change (%, negative = inhibition) at 10uM” value is given as -19.7%.

In the case of `O=c1[nH]c(CN2CCN(S(=O)(=O)c3ccccc3C(F)(F)F)CC2)nc2sc3c(c12)CCCC3`, the “hERG current change (%, negative = inhibition) at 10uM” value is given as 10.9%.

On to `Cc1ccc(CN2CCN(CC(=O)N3CCc4ccccc4C3)C2=O)cc1`, for which the “hERG current change (%, negative = inhibition) at 10uM” value is -50.8%.

`Cc1scc(C(=O)N/N=C/c2ccco2)c1C`: the “hERG current change (%, negative = inhibition) at 10uM” value is recorded as 2.52%.

As for `Cc1ccc2nc3c(cc(C#N)c(=N)n3Cc3cccnc3)c(=O)n2c1`, the “hERG current change (%, negative = inhibition) at 10uM” value is on record as -60.4%.

Take `O=C(COc1ncnc2c(Cl)cc(Cl)cc12)NCCC1=CCCCC1`: the “hERG current change (%, negative = inhibition) at 10uM” value is 12.4%.

In the case of `CNc1nnc(-c2ccncc2)s1`, the “hERG current change (%, negative = inhibition) at 10uM” value is -0.587%.

Turning to `COc1ccc(C(=O)C2CCCN(Cc3cccn3-c3ccccn3)C2)c(C)c1` (stereo not shown), the “hERG current change (%, negative = inhibition) at 10uM” value was -78.9%.

Take `COCCNC(=O)/C(C#N)=C/c1c(N2CCN(c3ccccc3)CC2)nc2ccccn2c1=O`: the “hERG current change (%, negative = inhibition) at 10uM” value was -20.7%.

`Cc1nonc1C(=O)N/N=C/c1ccc(O)c(O)c1`: the “hERG current change (%, negative = inhibition) at 10uM” value came to -29.7%.
